Only some compounds are listed: those with a hit (about 9.3% of all), similar ones and a draw of the others.
Sm TGR block – inhibitors of Schistosoma mansoni thioredoxin glutathione reductase | Q962Y6 | 360,000 tested, 3% active | purified TGR, DTNB reduction, TNB absorbance 405 nm | Potency, µM (doses to about 114 µM), for inactives: at the highest dose activity change, negative = inhibition, hits mostly inhibitors | AID 485364; note: potency is the fitted concentration of half-maximal effect; nearly all actives have a fitted effect of over 60% in size
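Kinetic colorimetric format: TGR-catalysed, NADPH-driven DTNB reduction monitored via TNB absorbance. Enzyme dispensed at 20 nM; compound exposure 15 min at room temperature before reaction start.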
HCMV inh – human cytomegalovirus inhibition; activity change, negative = inhibition, % at 57.5 µM; HFF cells, HCMV-luciferase reporter, 72 h; active compounds read low; 410,000 tested, 4.5% active; in the data active = activity change below about -60%; inconclusive = no clear call, values can overlap the other calls; inactive = above about -39%
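Screen run at 2 compound doses on HFFs infected with reporter HCMV, MOI 1 PFU/cell. Luciferase activity from cell lysates at 72 h post infection gave inhibition relative to buffer-only and Salinomycin wells.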
FMDV antiviral – blocks foot and mouth disease virus | FMDV antiviral cell-based qHTS | 410,000 tested, 1.2% active | AID 1159524 | Potency, µM (series often up to 57.9 µM), for inactives: at the top dose activity change, negative = inhibition, most hits filed as inhibitors; calls by dose curve; tested in HEK293T cells; note: read-out not given here; potency is the fitted concentration of half-maximal effect; nearly all actives have a fitted effect of over 45% in size
Vaccinia Venus – inhibitors of vaccinia virus (Venus reporter); Vaccinia virus Venus reporter expression, fluorescence; 330,000 tested, 0.46% active; Potency, µM (top dose mostly 36.5 µM), inactives show at the top dose activity change, negative = inhibition, hits mostly inhibitors; calls by dose curve; tested in A549 cells; note: potency is the fitted concentration of half-maximal effect; nearly all actives have a fitted effect of over 30% in size
VACV mCherry inh – vaccinia inhibition (mCherry reporter); 310,000 tested, 0.63% active; Vaccinia virus mCherry reporter infection, fluorescence; Potency, µM (top dose mostly 36.5 µM), for inactives: top-dose activity change, negative = inhibition, hits mostly inhibitors; calls by dose curve; tested in A549 cells; note: potency is the fitted concentration of half-maximal effect; nearly all actives have a fitted effect of over 35% in size
HCV inhibitor – HCV inhibition | Huh7.5.1 HCVcc-Cre infection, luciferase reporter, 44 h | Potency, µM (series often up to 41.8 µM), inactives show at the top dose activity change, negative = inhibition, most hits filed as inhibitors | 340,000 tested, 3.4% active | AID 651820; note: potency is the fitted concentration of half-maximal effect
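Whole-lifecycle infectious HCVcc-Cre system; cells 1,000/well, compound then virus (~0.5 moi) added 4 h after plating, 44 h culture. Luciferase read 15 sec following 15 min substrate incubation, room temp.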
Active calls of the source: *; i = inactive; ? = inconclusive; · = not tested or not shown. Unless noted, calls come from the whole dose curve; as a rule, active = well fitted curve in the direction sought with a large enough effect; inconclusive = small, poorly fitted or top-dose-only effect, or another doubt; inactive = no such curve, though single readings can be large; an effect the other way counts as inactive or inconclusive. % is set by controls: 0 for no effect and ±100 for the full control effect.

SMILES	Sm TGR block	HCMV inh	FMDV antiviral	Vaccinia Venus	VACV mCherry inh	HCV inhibitor
CC(=O)Nc1ccc(/C(C)=N/Nc2nc(N3CCOCC3)nc(N3CCOCC3)n2)cc1	3.5%	-22.3	-15.3%	-3.0%	-3.8%	-30.5%
Oc1ccccc1-[n+]1c(-c2ccccc2)cc(-c2ccccc2)cc1-c1ccccc1	0.0%	-83.9*	28.2µM*	1.5%	-5.7%	·
COc1ccc(N/C=C/C(=O)c2cc(OC)c(OC)c(OC)c2)cc1	4.7%	-80.1*	12.8%	?	?	19.6%
COc1ccccc1/C=N/NC(=O)c1cc2c(OC)c(OC)ccc2[nH]1	8.9%	-13.2	3.6%	·	·	?
CCOc1ccc(NC(=O)OCCN2CCN(CCc3ccccc3)C(C)C2)cc1 (stereo unspecified)	·	?	?	-21.1%	?	11.2µM*
CCOC(=O)[C@H]1[C@H]2COc3ccc(Br)cc3[C@@H]2N2C(=O)CN(Cc3ccco3)C(=O)[C@@]12C	31.6µM*	29.8	-17.1%	-5.7%	i	13.7%
CSc1sc(C(=O)O)c2c1C(=O)CC(C)(C)C2	·	14.3	-7.9%	·	·	·
C=CCSc1nc2sc(-c3ccccc3)cc2c(=O)n1N	6.6%	0.8	-4.3%	-7.1%	-7.7%	-3.2%
Cc1cc(C)cc(NC(=O)CSc2cc(C)[nH]c(=O)n2)c1	-0.2%	-1.6	-9.6%	1.3%	1.9%	·
CCCc1cc2c(=O)c(-c3cscn3)c(C(=O)OCC)oc2cc1O	2.9%	-26.7	9.8%	-8.0%	-26.0%	15.0%
COC(=O)c1ccc([C@H]2Nc3ccc(S(=O)(=O)Nc4cccc(C)c4)cc3[C@H]3C=CC[C@H]32)cc1	25.1µM*	10.4	-14.9%	-9.7%	-8.7%	·
C/C=C\C=C\C(=O)N1CC2(CC(c3cccc(NC(=O)CC(c4ccccc4)c4ccccc4)c3)=NO2)C[C@H]1C(N)=O (stereo partly specified)	7.08µM*	·	-24.1%	?	-5.4%	-17.7%
S=C(NCCSCc1c(Cl)cccc1Cl)Nc1ccccc1	-24.3%	?	17.6%	·	·	?
CN1C(=O)C(=Cc2cn(CC(=O)N3CCCC3)c3ccccc23)C(=O)N(C)C1=O	-0.2%	-4.8	23.4%	11.3%	-9.2%	7.1%
COc1ccc(CCNC(=O)c2ccc3c(c2)N(Cc2ccccc2C)C(=O)c2ccccc2S3)cc1OC	4.1%	-78.7*	-22.4%	-14.6%	-18.1%	·
CC(C)c1ccc(N2C(=O)NC(=O)/C(=C/c3cnc(-c4ccccc4)nc3)C2=O)cc1	3.55µM*	24.3	-10.3%	0.2%	-6.9%	10.0%
Cc1ccc(S(=O)(=O)N(CCCO)CC(O)CON=C2c3ccccc3-c3ccccc32)cc1 (stereo unspecified)	3.0%	31.0	35.5µM*	-8.5%	-22.4%	10µM*
COc1ccc(CCNC(=O)c2ccc3c(c2)N(Cc2ccc(C)cc2)CCS3)cc1OC	1.9%	-32.2	?	-13.0%	-16.3%	8.91µM*
CCC(C)c1ccc(NC(=S)NC2CCN(Cc3ccccc3)CC2)cc1 (stereo unspecified)	3.3%	-98.3*	?	10µM*	?	10µM*
Nc1ccc2c(c1)sc1ccccc12	-2.3%	26.0	47.0%	2.9%	-13.4%	?
O=C(c1ccco1)N1CCC(c2nc3c(nnn3Cc3ccccc3Cl)c(=O)[nH]2)CC1	0.4%	-12.4	39.7%	-12.8%	-26.0%	7.0%
CC(=O)c1ccc2c(c1)N(CCCN1CCC(CCO)CC1)c1ccccc1S2	0.9%	18.0	-14.9%	-12.5%	-24.3%	3.16µM*
CC(COc1cccc2ccccc12)CN1CCN(C)CC1 (stereo unspecified)	25.1µM*	5.3	-21.6%	·	·	5.01µM*
CCOC(=O)c1nn(-c2ccc(Cl)cc2)c2nc(-c3ccc(C)cc3)c(C#N)c(=O)n12	14.5%	-19.6	-16.5%	-21.4%	-2.5%	-23.8%
Cc1ccc2c(c1)C1CN(C)CCC1N2C(=S)NC(=O)c1ccc(Br)cc1 (stereo unspecified)	-15.1%	-62.3*	?	·	·	-20.9%
SMILES	Sm TGR block	HCMV inh	FMDV antiviral	Vaccinia Venus	VACV mCherry inh	HCV inhibitor
COc1ccc(OCC(=O)NNC(=O)Nc2cccc(Cl)c2)cc1	0.1%	·	4.0%	-9.6%	-8.3%	26.9%
Cc1ccc(C(=O)N/N=C/c2cccc(OC(=O)/C=C/c3ccco3)c2)cn1	?	?	4.5%	-5.4%	4.0%	4.3%
Cc1nc(NCc2cccc3c2OCO3)sc1-c1ccn(CC2CCCN(C)C2)n1 (stereo unspecified)	·	·	33.5%	11.7%	-7.0%	·
Cc1nc(-c2cccc(NC(=O)c3ccco3)c2)cs1	-4.3%	-87.4*	5.2%	-2.6%	-19.1%	-28.3%
Nc1ccc(/C=C/C(=O)c2ccco2)cc1	-24.6%	0.8	53.1%	-5.4%	-1.0%	-3.2%
O=S(=O)(NCCc1ccccc1)c1cccc(S(=O)(=O)N2CCOCC2)c1	35.5µM*	19.8	52.4%	-7.7%	-18.1%	3.6%
CCn1c(CSc2nc(C)cc(C)n2)nnc1SCC(=O)Nc1ccccc1	6.8%	-18.1	20.6%	·	·	-15.6%
O=c1[nH]c2ccccc2n1C1CCN(C(c2nnnn2Cc2ccccc2)C2CC2)CC1 (stereo unspecified)	·	?	-27.8%	-7.7%	-4.4%	·
Oc1c(Br)cc(Br)cc1-c1nc2ccccc2s1	44.7µM*	29.1	-4.2%	-1.7%	-2.4%	·
CC(=O)c1cccc(NC(=O)CN2CCc3cc4c(cc3C2)OCCCO4)c1	3.6%	21.0	-6.7%	-1.5%	0.7%	?
Nc1nonc1-n1nnc(C(=O)c2ccccc2)c1-c1ccccc1	-5.7%	-24.4	0.0%	?	·	?
Cc1ccc2c(c1)[C@@H]1CN(C)CC[C@@H]1N2C(=O)Nc1cccc(C(F)(F)F)c1	1.5%	-1.5	-13.4%	·	·	10µM*
COC(=O)C1=C(O)C(C(=O)OC)C(c2ccc(C)cc2)C(C#N)(C#N)C1c1ccc(C)cc1 (stereo unspecified)	0.0%	-96.5*	-18.4%	·	·	?
Cc1nn2c3ccccc3nc2c2ccccc12	-0.7%	181.2	20.1%	·	·	12.6µM*
COc1cc(/C=C(/C#N)c2ccc(F)cc2)ccc1Oc1ccc([N+](=O)[O-])cn1	-15.1%	-61.1*	?	-21.1%	-27.1%	2.51µM*
CC(C(=O)NCc1ccccc1Cl)N1C(=O)c2ccccc2C1=O (stereo unspecified)	1.3%	-1.9	9.4%	3.1%	-6.3%	9.3%
N=c1c(C(=O)NCC2CCCO2)cc2c(=O)n3ccccc3nc2n1Cc1ccc(Cl)cc1 (stereo unspecified)	-7.4%	-83.3*	-15.1%	·	·	?
CC(=O)N1CCc2cc(S(=O)(=O)NCCC(=O)NCCc3ccc(C)cc3)ccc21	7.2%	-15.3	?	-22.0%	-9.2%	10µM*
Cc1nn(-c2ccccc2)cc1C(c1c(N)[nH]c(=S)[nH]c1=O)c1c(N)[nH]c(=S)[nH]c1=O	-11.8%	-0.1	2.8%	6.6%	4.6%	10.4%

Compound activity (PubChem BioAssay)
